Screens as filed in PubChem BioAssay.
Rows were chosen to be rich in hits. Some 19% of all compounds tested hit in one or more screens of this group.
ELG1 DNA repair: qHTS screen for small molecules that inhibit ELG1-dependent DNA repair in human embryonic kidney (HEK293T) cells expressing luciferase-tagged ELG1; 330,000 tested, 2.3% active; AID 504467, 2011; HEK293T ELG1-luciferase reporter, luminescence, 16 h; DNA damage induced by 5-fluorouridine; Potency, µM (top dose mostly 46.1 µM), for inactives: at the top dose activity change, negative = inhibition, hits mostly inhibitors; note: potency is the fitted concentration of half-maximal effect; nearly all actives have a fitted effect of over 55% in size
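In this reporter screen, reduction of luminescence relative to DMSO vehicle indicated activity. Compounds and 5-fluorouridine were added together to 2,000 cells per well, incubated for 16 hr at 37 °C, then developed with ONE-Glo.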
IL1B secr inh: qHTS for Inhibitors of Inflammasome Signaling: IL-1-beta AlphaLISA Primary Screen; THP-1 LPS/ATP IL-1B secretion, AlphaLISA, 16 h; stronger effect = lower value; 360,000 tested, 4.7% active; activity change, % at 57.5 µM; in the data active = activity change below about -50%; inconclusive = mostly about -30% to -49%
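Secreted IL-1B measured by AlphaLISA bead assay after 16 h compound exposure of THP-1 cells; compounds (final up to 57.5 uM) added 1 h before LPS (250 ng/mL) and ATP (1.25 mM) stimulation; lower signal means less secretion.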
TDP1 cell CPT: qHTS for Inhibitors of human tyrosyl-DNA phosphodiesterase 1 (TDP1): qHTS in cells in presence of CPT | chicken DT40 Tdp1-/-;hTDP1 cells + 20 nM CPT, ATP luminescence, 48 h | Potency, µM (titrated, usually from 46.2 µM), for the others: at the top dose activity change, negative = growth inhibition, most hits filed as inhibitors | 420,000 tested, 12% active | AID 686979, 2013; note: potency is the fitted concentration of half-maximal effect; nearly all actives have a fitted effect of over 55% in size
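Chicken DT40 Tdp1-/- cells complemented with human TDP1, 400 cells/well, exposed to compounds plus 20 nM camptothecin for at least 48 h at 37 C; viability read as ATP content by CellTiter-Glo luminescence.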
Giardia kill: Small Molecules that selectively kill Giardia lamblia: qHTS | 340,000 tested, 0.15% active | Giardia lamblia trophozoite viability | AID 540267, 2011 | activity change, % at 7.66 µM, hits read low; in the data active = activity change below about -80%; inconclusive = between about -30% and that limit;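 note: parasites exposed to compound for two days anaerobically before the ATP read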
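Killing of trophozoites was scored by loss of ATP luminescence after a 48 hrs anaerobic exposure to compounds at 37 deg C, using 100 cells per well.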
TDP1 block: qHTS Assay for Inhibitors of Tyrosyl-DNA Phosphodiesterase (TDP1); Tyrosyl-DNA phosphodiesterase 1 (Homo sapiens), Q9NUW8; recombinant TDP1, AlphaScreen DNA substrate cleavage; Potency, µM (top dose mostly 130 µM), without a hit: top-dose activity change, negative = inhibition, most hits filed as inhibitors; 350,000 tested, 0.28% active; note: potency is the fitted concentration of half-maximal effect; nearly all actives have a fitted effect of over 40% in size
Target sequence (Q9NUW8 whole entry, looked up): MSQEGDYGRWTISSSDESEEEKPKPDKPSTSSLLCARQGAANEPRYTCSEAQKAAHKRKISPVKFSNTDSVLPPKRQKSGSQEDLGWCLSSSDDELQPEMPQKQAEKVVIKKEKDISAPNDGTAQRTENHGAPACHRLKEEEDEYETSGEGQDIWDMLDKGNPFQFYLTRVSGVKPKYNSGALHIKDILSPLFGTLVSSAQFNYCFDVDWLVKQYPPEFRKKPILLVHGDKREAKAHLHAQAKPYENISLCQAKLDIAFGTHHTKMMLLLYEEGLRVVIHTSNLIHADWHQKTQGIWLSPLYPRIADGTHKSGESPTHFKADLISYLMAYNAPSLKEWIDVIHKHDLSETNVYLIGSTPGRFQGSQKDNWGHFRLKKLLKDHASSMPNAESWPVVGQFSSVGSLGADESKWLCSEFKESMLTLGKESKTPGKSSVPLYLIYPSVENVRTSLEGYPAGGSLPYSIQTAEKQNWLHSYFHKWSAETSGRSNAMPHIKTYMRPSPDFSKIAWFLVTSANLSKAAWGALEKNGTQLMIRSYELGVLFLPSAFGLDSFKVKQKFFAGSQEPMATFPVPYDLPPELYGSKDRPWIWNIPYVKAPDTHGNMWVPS
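Recombinant human Tdp1 (E. coli-expressed, 1 nM final) preincubated with compounds 15 min at room temperature, then 5'-biotin/3'-phosphotyrosine-FITC DNA substrate (15 nM final) added for 5 min. AlphaScreen beads (10 ug/ml final) added 10 min; cleavage lowers signal.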
DT40 TDP1 no CPT: qHTS for Inhibitors of human tyrosyl-DNA phosphodiesterase 1 (TDP1): qHTS in cells in absence of CPT. DT40 Tdp1-/- hTDP1 cells, no CPT, ATP luminescence, 48 h. Potency, µM (doses to about 46.2 µM), without a hit: at the top dose activity change, negative = growth inhibition, actives largely listed as inhibitors. 420,000 tested, 15% active. AID 686978, 2013; note: potency is the fitted concentration of half-maximal effect; nearly all actives have a fitted effect of over 55% in size
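Growth of hTDP1-complemented DT40 Tdp1-knockout cells is measured by ATP luminescence after at least 48 hr compound exposure at 37 °C, with DMSO substituting for the 20 nM CPT used in the parallel screen.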
The depositor's hits bear a star; ? = inconclusive; . = no result given. Unless noted, calls come from the whole dose curve; as a rule, active = well fitted curve in the direction sought with a large enough effect; inconclusive = small, poorly fitted or top-dose-only effect, or another doubt; inactive = no such curve, though single readings can be large; an effect the other way counts as inactive or inconclusive. % is set by controls: 0 for no effect and ±100 for the full control effect.

SMILES | ELG1 DNA repair | IL1B secr inh | TDP1 cell CPT | Giardia kill | TDP1 block | DT40 TDP1 no CPT
COc1ccccc1N1CCN(S(=O)(=O)c2ccc3nc(-c4ccccc4)[nH]c3c2)CC1 | ? | ? | ? | -4 | 11% | 21µM*
NC(=O)c1ccc(NC(=O)CSc2nnc(-c3ccc4c(c3)OCO4)o2)cc1 | 21% | -17 | 5% | -21 | 1% | 25%
Cc1ccc(C)c2c1cc(C)c1nnc(SCC(=O)N3CCCc4ccccc43)n12 | ? | -1 | ? | 14 | 0% | 15µM*
COc1cc2nc(Nc3ccc(F)cc3)nc(N)c2cc1OC | ? | . | 6.5µM* | 8 | -2% | 4.6µM*
Cc1ccc(-n2ncc(C(=O)NCCN3CCC(Cc4ccccc4)CC3)c2C2CCN(C(=O)OC(C)(C)C)CC2)cc1 | . | . | 4.6µM* | . | 0% | 2.9µM*
CCN(CC)C(=O)Cn1cc(SCC(=O)Nc2ccccc2F)c2ccccc21 | . | . | ? | . | 8% | 26µM*
Cc1ccc(-c2cc(-c3ccc(F)cc3)n[nH]2)c(O)c1 | ? | -61* | ? | -9 | 5% | ?
O=C(COC(=O)c1ccccn1)Nc1nc(-c2cccc([N+](=O)[O-])c2)cs1 | 18% | -30 | ? | -10 | 2% | 18µM*
O=C(Nc1cccc(OC(F)(F)F)c1)C1Cc2c(-c3ccc(Cl)cc3)ccnc2O1 (stereo unspecified) | . | -25 | ? | . | . | ?
O=[N+]([O-])c1ccc(CN2CCN(Cc3c[nH]c4ccccc34)CC2)cc1 | ? | -69* | ? | -18 | -3% | ?
COC(=O)C(CC(C)C)NS(=O)(=O)c1ccccc1Br (stereo unspecified) | . | . | . | -4 | -10% | .
COc1ccc(-c2noc(CN3CCN(c4cccc(Cl)c4)CC3)n2)cc1 | . | . | ? | . | 1% | ?
COc1cc(NC(=O)N2CCN(c3cc(-c4noc(C)n4)ccc3C)CC2)cc(OC)c1OC | . | . | -3% | . | 1% | -3%
Cc1nc2ccccc2c(=O)n1-c1cccc(NC(=O)c2cccs2)c1 | ? | -51* | ? | 18 | 10% | ?
CCc1ccc(-n2nc(CO)c(C(=O)NCCCc3ccccc3)n2)cc1 | . | . | -7% | . | -5% | -15%
CN(Cc1ccccc1)C(=O)c1ccc(Nc2nc(C(N)Cc3ccccc3)cs2)nc1 (stereo unspecified) | . | -9 | 15µM* | . | . | 13µM*
COc1cc(C2SCC(=O)N2CCc2ccc(OC)c(OC)c2)ccc1O (stereo unspecified) | ? | 61 | 4% | -4 | 8% | -8%
O=C(/C=C/c1ccccc1)NNC(=O)c1cccnc1 | 12% | 16 | 1% | -6 | 2% | 0%
CC(C)(C)S(=O)N1Cc2cc(C(=O)NCc3ccc4c(c3)OCO4)nc(-c3cccc(-c4cc5ccccc5o4)c3)c2[C@@H]1CCO (stereo partly specified) | . | -23 | ? | . | . | ?
Cc1cccc(C)c1-n1nnnc1C(c1ccnc2ccccc12)N(C)Cc1ccccc1 (stereo unspecified) | . | 24 | ? | . | . | 16µM*
Cc1cc(C)c2nc(SCC(=O)NCC3CCCO3)c(C#N)cc2c1 (stereo unspecified) | 9% | -51* | 8% | -19 | -1% | -9%
